Source: PubChem BioAssay
The list is not random: actives were taken first. Their share in the collection is about 2.9%.
PLC-gamma1 inh = PLC-gamma1 enzyme inhibitors, primary screen, biochemical, fluorescence, purified enzyme. hit rate 0.84% among 370,000. fluorogenic substrate. 1-phosphatidylinositol 4,5-bisphosphate phosphodiesterase gamma-1 (Homo sapiens), P19174. inhibition, % at 12.2 µM. AID 720700, 2013; in the data active = inhibition above about 9.5%
Target sequence (P19174 whole entry, looked up): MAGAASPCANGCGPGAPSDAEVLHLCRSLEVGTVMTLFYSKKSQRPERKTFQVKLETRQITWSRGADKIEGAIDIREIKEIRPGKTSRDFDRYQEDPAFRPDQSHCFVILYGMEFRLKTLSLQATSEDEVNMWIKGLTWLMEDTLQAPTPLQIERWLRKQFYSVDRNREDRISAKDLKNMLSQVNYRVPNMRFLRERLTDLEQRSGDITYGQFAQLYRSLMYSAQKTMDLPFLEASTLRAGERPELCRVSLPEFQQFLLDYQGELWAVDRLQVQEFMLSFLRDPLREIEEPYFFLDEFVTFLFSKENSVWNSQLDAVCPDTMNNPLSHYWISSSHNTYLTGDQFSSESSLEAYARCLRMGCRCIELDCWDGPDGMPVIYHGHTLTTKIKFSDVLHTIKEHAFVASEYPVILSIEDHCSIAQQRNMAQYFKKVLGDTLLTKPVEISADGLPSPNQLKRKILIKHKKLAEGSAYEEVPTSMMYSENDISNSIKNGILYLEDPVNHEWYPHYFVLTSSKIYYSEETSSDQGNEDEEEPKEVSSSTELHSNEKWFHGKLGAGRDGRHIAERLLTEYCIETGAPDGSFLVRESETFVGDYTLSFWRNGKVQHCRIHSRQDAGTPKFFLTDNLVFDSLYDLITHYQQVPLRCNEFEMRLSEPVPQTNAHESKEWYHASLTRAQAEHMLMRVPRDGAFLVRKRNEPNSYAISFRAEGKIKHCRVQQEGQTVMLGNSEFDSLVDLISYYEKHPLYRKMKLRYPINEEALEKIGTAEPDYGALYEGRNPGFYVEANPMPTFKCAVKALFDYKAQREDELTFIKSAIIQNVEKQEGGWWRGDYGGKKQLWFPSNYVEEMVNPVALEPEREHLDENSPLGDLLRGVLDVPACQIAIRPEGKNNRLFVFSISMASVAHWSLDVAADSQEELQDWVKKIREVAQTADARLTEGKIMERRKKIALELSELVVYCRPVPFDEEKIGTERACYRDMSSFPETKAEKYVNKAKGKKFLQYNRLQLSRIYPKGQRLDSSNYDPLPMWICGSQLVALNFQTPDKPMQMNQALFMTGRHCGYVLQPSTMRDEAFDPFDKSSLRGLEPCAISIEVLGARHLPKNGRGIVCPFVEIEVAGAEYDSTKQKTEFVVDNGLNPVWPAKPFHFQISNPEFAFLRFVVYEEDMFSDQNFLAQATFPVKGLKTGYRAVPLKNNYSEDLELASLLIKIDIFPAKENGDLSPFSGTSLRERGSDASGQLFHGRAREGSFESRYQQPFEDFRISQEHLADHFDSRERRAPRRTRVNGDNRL
PLCb3 inh = human PLC-beta3 inhibitors, primary screen, biochemical, fluorescence. inhibition, % at 12.2 µM. Purified PLC-beta3, fluorogenic substrate. 1-phosphatidylinositol 4,5-bisphosphate phosphodiesterase beta-3 (Homo sapiens), Q01970. hit rate 0.18% among 370,000; in the data active = inhibition above about 11%
ADAM10 inh = human ADAM10 inhibitors, primary screen, biochemical, QFRET, HTS. Disintegrin and metalloproteinase domain-containing protein 10 (Homo sapiens), O14672. recombinant ADAM10, EDANS/DABCYL FRET peptide cleavage, 3 h. inhibition, % at 7 µM. hit rate 0.62% among 370,000;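 active = inhibition above a per-campaign cutoff equal to the mean of compounds falling between control-based bounds plus 3 SD, cut at about 20% in these data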
proKLK7 act = proKLK7 zymogen activators, primary screen, biochemical, fluorescence intensity | Kallikrein-7 (Homo sapiens), P49862 | purified proKLK7, EDANS-DABCYL substrate fluorescence; 100% is mature enzyme control, 0% vehicle | activation, % at 7 µM | hit rate 0.9% among 370,000;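 active = activation above the mean of all tested compounds plus 3 SD, computed per campaign excluding outliers beyond control limits, cut at about 13% in these data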
ADAM17 inh = ADAM17 inhibitors, primary screen, biochemical, QFRET; Disintegrin and metalloproteinase domain-containing protein 17 (Homo sapiens), P78536; recombinant ADAM17, EDANS/DABCYL FRET peptide cleavage; inhibition, % at 6.95 µM; hit rate 0.83% among 370,000; AID 720648, 2013;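 active = inhibition above the mean of compounds lying between control limits plus 3 SD, set per campaign, cut at about 8.5% in these data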
ADAM10 ctr = ADAM10 inhibitors, counter-screen for ADAM17 exosite inhibitor project, biochemical, FRET, human ADAM10 | AID 743256, 2014 | hit rate 47% among 2,900 | shares compounds with ADAM17 inh | inhibition, % at 6.95 µM | recombinant ADAM10, EDANS/DABCYL FRET peptide cleavage, 3 h;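 active = mean inhibition over the triplicate runs exceeds the activity threshold set in the earlier primary screen, cut at about 20% in these data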
ADAM17 confirm = ADAM17 inhibitors, hit retest, confirmation, biochemical, QFRET peptide cleavage; shares compounds with ADAM17 inh; recombinant ADAM17, EDANS/DABCYL QFRET peptide cleavage; inhibition, % at 6.95 µM; hit rate 65% among 2,900;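 active = mean inhibition across replicates above the hit cutoff set in the primary screen, cut at about 8.5% in these data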
Large screens that a line does not name were inactive (follow-up assays come after a bar, where shown).

CCCCN1c2ccccc2N(CCCO)c2cc(C)nnc21	ADAM17 inh 9.8 | ADAM10 ctr inactive | ADAM17 confirm inactive
Fc1ccc(F)c(Cn2ccc3ccc(-c4ccc5ccn(Cc6cc(F)ccc6F)c5c4)cc32)c1	none
COC(=O)[C@@]12CCCCC3=C1N(CCC3)C(=O)[C@H]2CC(=O)N1CCCCC1	none
COc1ccc(Nc2ccc([N+](=O)[O-])cn2)cc1	ADAM17 inh 10 | ADAM10 ctr inactive | ADAM17 confirm inactive
C/C(CC(=O)Nc1ccc(OCc2ccccc2)cc1)=N\NC(=O)C(=O)Nc1cccc(C)c1	ADAM17 inh 11 | ADAM10 ctr inactive | ADAM17 confirm inactive
CC[C@H]1CN2CCc3cc(OC)c(OC)cc3C2C[C@@H]1C[C@H]1NCCc2cc(OC)c(OC)cc21 (stereo partly drawn)	none
O=C(CNC(=O)c1ccccc1F)OCC(=O)N1CCCc2ccccc21	none
C[C@@H]1CN([C@@H](C)CO)C(=O)CCCn2nncc2CO[C@@H]1CN(C)S(=O)(=O)c1ccc(C#N)cc1	ADAM17 inh 9.5 | ADAM10 ctr inactive | ADAM17 confirm 9.5
O=C(N=c1ccn(-c2nc3ccccc3nc2NS(=O)(=O)c2ccccc2)cc1)c1ccccc1Cl	none
CN1/C(=C/C=C/c2n(C)c3cc([N+](=O)[O-])c([N+](=O)[O-])cc3[n+]2C)C(C)(C)c2ccccc21	PLC-gamma1 inh 9.7, PLCb3 inh 13, ADAM17 inh 9.9 | ADAM10 ctr inactive | ADAM17 confirm inactive
CCOC(=O)Cn1c(C(=O)OCC)cc2sccc21	ADAM17 inh 9.2 | ADAM10 ctr inactive | ADAM17 confirm inactive
Cc1cc(OC(C)C(=O)N(Cc2cccs2)C2CCS(=O)(=O)C2)ccc1Cl (stereo not drawn)	none
CCOC(=O)c1ccc(NS(=O)(=O)c2cnc[nH]2)cc1	ADAM17 inh 9.3 | ADAM10 ctr inactive | ADAM17 confirm inactive
Cc1cc(NC(=O)COC(=O)c2cc([N+](=O)[O-])ccc2N2CCOCC2)ccc1Br	ADAM17 inh 8.7 | ADAM10 ctr 46 | ADAM17 confirm 19
NC(=O)C1CCN(c2nc3c(S(=O)(=O)c4ccccc4)nnn3c3ccccc23)CC1	ADAM17 inh 13 | ADAM10 ctr inactive | ADAM17 confirm inactive
CC1CCCCN1Cc1c(O)ccc2c(=O)c(-c3ccc(Br)cc3)coc12 (stereo not drawn)	none
CCC1CCC2(CC1)NC(=O)N(CC(=O)c1c(C)[nH]c3ccccc13)C2=O (stereo not drawn)	ADAM17 inh 8.9 | ADAM10 ctr inactive | ADAM17 confirm inactive
COCCCN1C(=O)[C@H](CC(=O)NCc2cccc(C(F)(F)F)c2)[C@]2(C(=O)OC)CCCCC=C12	none
CCOC(=O)CSc1nc2ccc(NC(=O)CSc3nnnn3Cc3ccccc3)cc2s1	none
COc1ccc(NC(=O)c2oc3ccccc3c2NC(=O)C(C)(C)C)cc1	ADAM17 inh 9.7 | ADAM10 ctr inactive | ADAM17 confirm 8.8
Cc1cc(N/N=C/c2ccccc2Cl)nc(NCc2ccccc2)n1	ADAM17 inh 10.7 | ADAM10 ctr inactive | ADAM17 confirm inactive
CC(C)C[C@H]1COc2cccc(F)c2S(=O)(=O)N1Cc1cn(CCC2OCCCO2)nn1	none
COc1ccc(Cl)cc1S(=O)(=O)N1CCN(c2ccc(F)cc2)CC1	none
CCOc1ccccc1C1c2[nH]c3ccccc3c2C[C@H]2C(=O)N(C3CCN(Cc4ccccc4)CC3)CC(=O)N12 (stereo partly drawn)	ADAM17 inh 9.7 | ADAM10 ctr 27 | ADAM17 confirm 14
CC(=O)CC[C@H]1CC[C@]2(CCCN(S(C)(=O)=O)C2)O1	none
O=S1(=O)c2c(cccc2N2CCSCC2)Oc2ccccc2CN1Cc1cn(Cc2ccc(Cl)cc2)nn1	none
Nc1ccc(Oc2ccc(N)c([N+](=O)[O-])c2)cc1[N+](=O)[O-]	none
CCCCCCN1C[C@H](n2cc(C3CC3)nn2)[C@@H](O)C[C@@H]1c1ccc(C)cc1	ADAM17 inh 15.2 | ADAM10 ctr inactive | ADAM17 confirm inactive
CCOC(=O)[C@@H]1[C@H]2COc3ccc(Br)cc3[C@H]2N2C(=O)N(c3ccc(Br)cc3)C(=O)[C@]12C	ADAM17 inh 9.2 | ADAM10 ctr 31 | ADAM17 confirm 21
COc1ccccc1C(=O)c1cc2ccc(O)cc2oc1=O	none
CC(C)CNC(=O)OCc1cn(Cc2cccc(Cl)c2)nn1	none
COc1cc2cc(Br)cc(Br)c2nc1C	ADAM17 inh 10 | ADAM10 ctr 21 | ADAM17 confirm 13
CN(C)S(=O)(=O)c1cccc(NC(=O)c2cccc(S(=O)(=O)N3CCc4ccccc43)c2)c1	ADAM17 inh 9.5 | ADAM10 ctr 41 | ADAM17 confirm 22
CCc1nnc(NS(=O)(=O)c2ccc(NC(=O)c3cccc(Br)c3)cc2)s1	ADAM17 inh 9.6 | ADAM10 ctr inactive | ADAM17 confirm inactive
CC1NC(=O)c2cccnc2-n2c1nc1cc(F)ccc1c2=O (stereo not drawn)	none
CCOC(=O)c1cc(-c2ccccc2)nc2nc(N3CCCCC3)sc12	none
Cc1ccc(C(=O)OCC(=O)Nc2cc(C(C)(C)C)no2)c(C)c1	ADAM17 inh 12 | ADAM10 ctr 33 | ADAM17 confirm 17
O=C(CSc1nnc(-c2ccncc2)n1-c1ccc(Cl)cc1)c1ccc(Cl)c(Cl)c1	none
CCCCCCCCN1CCS(=O)(=O)N(Cc2ccc(Cl)cc2)C(C(=O)OC)C1 (stereo not drawn)	none
COc1ccc(S(=O)(=O)NN(C)c2ncc(C(F)(F)F)cc2Cl)cc1	ADAM17 inh 9.4 | ADAM10 ctr inactive | ADAM17 confirm inactive
Nc1ncc2c(n1)-c1cc(Cl)ccc1SC2	ADAM17 inh 10 | ADAM10 ctr inactive | ADAM17 confirm inactive
Cc1ccc(C2=NS(=O)(=O)N(C)C(C(=O)Nc3ccc4c(c3)OCO4)=C2)cc1	ADAM17 inh 13 | ADAM10 ctr inactive | ADAM17 confirm 14
O=C1OCCN1C(=O)[C@H]1[C@H](c2ccc(Cl)cc2)C(c2ccccc2)=NN1c1ccccc1	none
